# KB-3-1 tox: KB-3-1 parental cell cytotoxicity; KB-3-1 viability, CellTiter-Glo ATP luminescence, 72 h; Potency, µM (doses to about 46.1 µM), actives largely listed as cytotoxic; 400,000 tested, 1.4% active; note: nearly all actives have a fitted effect of over 60% in size
#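 KB-3-1 cells, DMEM (no phenol red) + 10% FBS; compound by pin transfer, 72 h, 37 °C. Readout: CellTiter-Glo luminescence after 10 min. Data normalized, curve-fitted.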
# KB-V1 MDR tox: kills drug-selected multidrug resistant KB-V1 cells; KB-V1 MDR cells viability, CellTiter-Glo, 72 h; Potency, µM (top dose mostly 46.1 µM), most hits filed as cytotoxic; 400,000 tested, 3.4% active; AID 1347076; note: nearly all actives have a fitted effect of over 60% in size
#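 KB-V1, DMEM (no phenol red) + 10% FBS; cpd pin-transferred, titration series; 72 h, 37 degrees C; CellTiter-Glo, luminescence. Data normalized, curve-fit.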
# HT1080 IDH1KD tx: HT-1080 IDH1 knockdown cell toxicity (counter line); HT-1080 IDH1 knockdown viability, ATP luminescence, 48 h; Potency, µM (top dose mostly 46.1 µM), inactives show at the highest dose activity, negative = toxicity, usual class: cytotoxic; 360,000 tested, 2% active;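 note: 0% = DMSO wells and -100% = cell-free medium wells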
#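 In this qHTS, HT-1080 cells depleted of IDH1 are exposed for 48 h at 37 °C to compound titrations. Toxicity is scored from CellTiter-Glo luminescence, with DMSO as full viability and medium alone as none.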
# DT40 TDP1 no CPT: qHTS for Inhibitors of human tyrosyl-DNA phosphodiesterase 1 (TDP1): qHTS in cells in absence of CPT | Potency, µM (titrated, usually from 46.2 µM), for inactives: at the top dose activity change, negative = growth inhibition, hits mostly inhibitors | 420,000 tested, 15% active | AID 686978, 2013 | DT40 Tdp1-/- hTDP1 cells, no CPT, ATP luminescence, 48 h; note: nearly all actives have a fitted effect of over 55% in size
#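 Chicken DT40 Tdp1-/- cells complemented with human TDP1, screened without camptothecin (DMSO vehicle only), 400 cells/well. Compounds pin-transferred, cells incubated at 37 °C for at least 48 hr. Growth read as ATP-dependent luminescence (CellTiter-Glo, 30 min at RT).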
# TDP1 cell CPT: DT40-hTDP1 cell growth loss with CPT; chicken DT40 Tdp1-/-;hTDP1 cells + 20 nM CPT, ATP luminescence, 48 h; Potency, µM (titrated, usually from 46.2 µM), for the others: top-dose activity change, negative = growth inhibition, usual class: inhibitors; 420,000 tested, 12% active; AID 686979; note: nearly all actives have a fitted effect of over 55% in size
#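 Cell growth measured by CellTiter-Glo luminescence after a minimum 48 h, 37 C compound exposure with 20 nM CPT in Tdp1-knockout DT40 cells stably expressing hTDP1, seeded 400/well; qHTS titration format.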
# HT1080-NT tox: kills 2HG-producing HT-1080-NT fibrosarcoma cells | HT-1080-NT fibrosarcoma viability, CellTiter-Glo ATP luminescence, 48 h | Potency, µM (highest dose often 46.1 µM), without a hit: at the highest dose activity, negative = less viability, hits mostly cytotoxic | 360,000 tested, 1.6% active | AID 686970;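 note: NT is the 2HG producing partner of a matched IDH1 knockdown line; 0% = DMSO-treated cells and -100% = media-only wells without cells; nearly all actives have a fitted effect of over 55% in size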
#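 HT-1080-NT; 750 cells/well; 5% FBS RPMI; 48 h compound, 37 degrees C; CellTiter-Glo luminescence; curve fitting and curve-class assignment.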
# * = called active by the depositor; i = inactive; ? = inconclusive; · = no result shown; ! = a repeat was not active; [ ] = remark or other dose. The list is not random: actives were taken first. Their share in the collection is about 19%. Calls come from the whole dose curve; as a rule, active = well fitted curve in the direction sought with a large enough effect; inconclusive = small, poorly fitted or top-dose-only effect, or another doubt; inactive = no such curve, though single readings can be large; an effect the other way counts as inactive or inconclusive. Unless noted, % is set by controls: 0 for no effect and ±100 for the full control effect; potency is the fitted concentration of half-maximal effect.
SMILES,KB-3-1 tox,KB-V1 MDR tox,HT1080 IDH1KD tx,DT40 TDP1 no CPT,TDP1 cell CPT,HT1080-NT tox
NS(=O)(=O)c1ccc(NC(=O)CSc2nc3ccccc3n2-c2ccccc2)cc1,i,i,-18%,?,?,?
Cc1c(NC(=O)Nc2ccc([N+](=O)[O-])cc2)c(=O)n(-c2ccccc2)n1C,i,i,8%,21µM*,?,19%
S=C(NCCN1CCCCC1)Nc1ccc(Br)cc1,i,i,-15%,?,3%,-10%
Cc1ccccc1Cn1nc(C)c(NC(=O)c2noc3c2CC(C(C)(C)C)CC3)c1C (stereo unspecified),i,i,?,?,?,6%[9.24 µM]
COc1ccc(N2CCN(CC(=O)c3c(C)n(C)c4ccc(OC)cc34)CC2)cc1,i,i,-9%,23µM*,18µM*,0%
COc1cccc(C(=O)Nc2ccc3c(c2)CCCN3C(=O)c2cccs2)c1OC,9.2µM*!,?,?,13µM*,16µM*,?
CC(C)(C)NC(=O)C1C(c2ccc(C(F)(F)F)cc2)=Nc2ccccc2N1C(=O)c1cccc2ccccc12 (stereo unspecified),?,i,8%,?,?,18%
Cc1cccc(N2CCN(S(=O)(=O)c3cc(C(=O)Nc4ccccc4Cl)ccc3F)CC2)c1C,·,·,·,23µM*,?,·
CCN(CC)CCOc1c(C)cccc1Cl,i,i,8%,10%,0%,-1%
Cc1ccc(NC(=O)CSc2nnc(C3CC3)n2N)cc1S(=O)(=O)N1CCOCC1,i,i,9%,8%,14%,21%
Cc1cc(C(=O)C(=O)O)c(C)n1-c1ccc(Cl)cc1,i,?,-3%,-15%,24%,7%
O=C(N[C@H]1CC[C@H](CCNS(=O)(=O)c2ccc(Cl)cc2)O[C@@H]1CO)c1cccc(F)c1,?,?,2%,?,?,-15%
Cc1cc(C)cc(-n2ccn(CC(=O)c3ccc(F)cc3)c(=O)c2=O)c1,·,·,·,8%,3%,·
Cc1ccc(C)c(NC(=O)C(Sc2nc3ccccc3c(=O)n2CC(C)C)c2ccccc2)c1 (stereo unspecified),?,?,-5%,2.6µM*,4.1µM*,-5%
O=C(C[n+]1ccccc1Br)c1ccc(O)c(O)c1,?,i,·,-6%,12%,·
COc1ccc(-c2cnc3c(NC(C)=O)cc(-c4cccc(NS(C)(=O)=O)c4)cn23)cc1OC,i,i,-16%,23µM*,21µM*,-12%
COC(=O)c1ccccc1NC(=O)c1noc2c1CC(C(C)(C)C)CC2 (stereo unspecified),i,i,2%,21µM*,?,3%
O=C(C[C@@H]1C/C=C\C[C@@H](Cc2ccc(F)cc2)C(=O)OC[C@@H]2CCCN2C1=O)N[C@H](CO)Cc1ccccc1,i,i,0%,23µM*,?,3%
COc1ccc(NC(=O)c2ccc(-c3c(C)noc3C)c3ccoc23)cc1,i,i,0%,?,?,-18%
CN1CCN(CC(=O)c2ccccc2F)CC1,i,i,?,-8%,-4%,29%
Cn1c(-c2ccc(-c3ccccc3)cc2)c[nH]c1=S,?,?,10%,?,8.2µM*,4%
COc1ccc(NC(=O)Nc2ccccc2F)cc1,?,18µM*,-9%,7.9µM*,8.2µM*,?
CCc1cccc(NS(=O)(=O)c2ccc3c(c2)NC(=O)C(C)S3)c1 (stereo unspecified),i,i,-28%,?,21µM*,-27%
COc1cc(-c2nc3ccccn3c2Nc2ccccc2C)ccc1O,i,i,·,?,?,·
COCc1cc(N2CCN(c3ccccc3F)CC2)nc(-c2ccccc2)n1,i,i,-8%,12µM*,?,3%
